In PubChem BioAssay AID1259343 (VanderVen Lab, College of Veterinary Medicine, Cornell …, 2017):
Among all 6,200 compounds or so, about 2,900 (47%) were called active. So high a share suggests a set chosen from earlier hits. Some of the results follow. A number with no mark means an inactive call. Rule as the data show it: active = inhibition above about 50%; inactive = the rest.

Experiment: Mycobacterium tuberculosis growth inhibition, primary screen (AID 1259343)
Conditions: inhibition: at 10 µM, stronger effect = higher value; outcome: 10 uM

Row | Compound | inhibition
1 | CCCCCCCC(C)=NNc1nc2ccccc2s1 | inactive
2 | O=C1c2ccccc2C(=O)N1CCCCNc1ccc(F)cc1F | 49.6%
3 | CC(NC(=O)C1CC(c2cccc(F)c2)=NO1)c1ccc(F)cc1F (stereo not drawn) | 84.1% (active)
4 | COc1cccc2c1OC(c1ccccn1)N1N=C(c3ccccc3)CC21 (stereo not drawn) | -22.4%
5 | CC(OC(=O)c1ccc(OCc2ccccc2)cc1)c1nnc(-c2ccccc2)o1 (stereo not drawn) | 26.8%
6 | COC(=O)c1ccc(Nc2ccc(OCC3CCCO3)cc2)nn1 (stereo not drawn) | 93.6% (active)
7 | Cc1nnc(SCc2ccc(C(=O)NCc3ccncc3)cc2)n1-c1ccc(F)cc1 | -8.13%
8 | CCN1c2ccccc2N(C)[C@]1(C)c1ccccc1 | 68.3% (active)
9 | CCc1cc(=O)[nH]c(-n2nc(C)cc2NC(=O)C(C)C)n1 | 101% (active)
10 | Oc1ccc(-c2ccc(I)cc2)cc1 | 20.3%
11 | O=S(=O)(N1CCN(c2ccccc2)CC1)C(F)(F)C(F)(F)C(F)(F)C(F)(F)F | 21.4%
12 | Cc1ccccc1OCC(=O)Nc1ccc2c(c1)CCC(=O)N2CCC(C)C | 9.17%
13 | CCCn1nnnc1NCc1cccn1C | 1.45%
14 | Cc1c(C(=O)NCc2ccc(C(F)(F)F)cc2)sc(=O)n1Cc1ccc(F)cc1 | 20.5%
15 | CN(Cc1cccc(Cl)c1)C(=O)NCc1cc(F)cc(F)c1 | 72.5% (active)
16 | COc1cc(Cc2cnc(N)nc2N)cc(OC)c1OC | 98.3% (active)
17 | CC1Cc2cc(S(N)(=O)=O)ccc2N1CCCc1ccccc1 (stereo not drawn) | -10.1%
18 | CCCCN=C1SCC(c2cc(C)n(Cc3ccco3)c2C)=NN1C | 44%
19 | Cc1noc(-c2ccc(N3CC[C@@H](c4ccc5c(c4)OCO5)[C@H](O)C3)nc2)n1 | 12.9%
20 | Fc1ccc(C2CCCN2Cc2nc(-c3ccc4c(c3)OCO4)no2)cc1 (stereo not drawn) | 62.2% (active)
21 | CCCCCC(C)NC(=O)c1ccc([N+](=O)[O-])s1 (stereo not drawn) | -12.6%
22 | O=C(NCC(=O)N1CCCCC1)c1sc2ccccc2c1Cl | 70.3% (active)
23 | CN(C)CCNc1c2c(c(C#N)c3nc4ccccc4n13)CCCC2 | 20%
24 | COCCN=c1scc(-c2ccc(Br)cc2)n1N=Cc1ccc(F)cc1 | 40.8%
25 | Cc1cccc(-n2cc(CN3CCN(C(=O)c4ccco4)CC3)c(-c3cccc(F)c3)n2)c1 | 24.8%
26 | Cc1cc(C)n2c(NCc3ccccc3)c(-c3ccc(Cl)cc3)nc2c1 | 51.4% (active)

Row | Compound | inhibition
27 | Cc1ccc(NS(=O)(=O)c2ccc(C)c(F)c2)c(C(=O)O)c1 | 8.32%
28 | O=C(NCc1ccco1)C12CC3CC(CC(C3)C1)C2 | 98.1% (active)
29 | C[C@]12C=CC(=O)C=C1CC[C@@H]1C2=CC[C@]2(C)[C@@H](C(=O)CN3CCN(c4cc(N5CCCC5)nc(N5CCCC5)n4)CC3)CC[C@@H]12 | 89.9% (active)
30 | COc1ccccc1C(=O)Nc1cc(C)nn1-c1nc(C)cc(=O)[nH]1 | 99.4% (active)
31 | COc1ccc(NC(=O)c2sc(=O)n(Cc3ccc(C)cc3)c2C)cc1OC | 41.4%
32 | CNC(=O)COc1ccc(-c2c(C)cccc2C)cc1 | 26.1%
33 | FC(F)(F)c1cnc(NCc2ccc3c(c2)OCCO3)c(Cl)c1 | 25.7%
34 | CN(Sc1ccccc1[N+](=O)[O-])c1ccccc1 | 30.9%
35 | Cc1cccc(C(=O)Nc2cc(C3CC3)nn2-c2nc(C)c(C)c(=O)[nH]2)c1 | 99.3% (active)
36 | COc1cccc(OC)c1OCCCOc1ccc(Cl)cc1Cl | 89.4% (active)
37 | Cc1ccc(-c2cnn3c(-n4nc(C)cc4C)cc(C)nc23)cc1 | 47.1%
38 | CC(NS(=O)(=O)c1ccc(Cl)cc1)C1CC2CCC1C2 (stereo not drawn) | -15.9%
39 | CCOc1cccc(-c2cnc(NC(C)=O)cn2)c1 | 23.7%
40 | CCc1ccc(CN(C)Cc2nc(-c3cccc(Cl)c3)no2)nc1 | 24.1%
41 | O=c1ccc2ccc(O)cc2o1 | 74% (active)
42 | Cc1cc2ncn(CCCOc3ccccc3)c2cc1C | 36.7%
43 | Cc1nc(N2CCNC(=O)C2)c2c(CC(C)C)csc2n1 | -15.6%
44 | Cn1cnc([N+](=O)[O-])c1Sc1ncnc2nc[nH]c12 | 56.7% (active)
45 | CC(Oc1ccc(Cl)cc1)C(=O)NC(C)c1cccs1 (stereo not drawn) | 94.5% (active)
46 | OCC1(CCCc2ccccc2)CCN(Cc2cc(Cl)ccc2O)CC1 | 38.5%
47 | Cc1cc(C)cc(C(=O)C=C2NC(=O)CS2)c1 | -74.8%
48 | Nc1ccc2oc(-c3cc(F)c(F)cc3Cl)nc2c1 | -28%
49 | COc1ccc(N(CC(F)(F)F)C(=O)CCl)cc1 | 84.1% (active)
50 | COc1ccc2c(Cl)c(C(=O)n3cnc4ccccc43)sc2c1 | 94.7% (active)
51 | c1ccc(CCc2nc(-c3ccncc3)no2)cc1 | inactive
52 | O=c1oc2ccccc2c(O)c1C(c1ccc2c(c1)OCO2)c1c(O)c2ccccc2oc1=O | 54.4% (active)

Row | Compound | inhibition
53 | c1ccc(-c2nnc(SCc3nnc(-c4ccco4)o3)o2)cc1 | 69.9% (active)
54 | CN(Cc1cc(-c2ccncc2)no1)Cc1ccc(Cl)s1 | 54.1% (active)
55 | Cc1sc2nc(-c3ccco3)oc(=O)c2c1C | -5.77%
56 | Fc1ccc(-c2cnn3c(NCc4cccc(Cl)c4)ccnc23)cc1Cl | 57.7% (active)
57 | Cc1ccccc1-c1cnc(C(O)c2ccc(C(C)(C)C)cc2)[nH]1 (stereo not drawn) | 49.1%
58 | Cc1oc(-n2cccc2)c(C#N)c1C(=O)NC1CCC(C)CC1 (stereo not drawn) | 77.2% (active)
59 | COc1ccc(OCc2cc(C(=O)N3CCCCCC3)no2)c(Cl)c1 | 42%
60 | CCc1nnc(NS(=O)(=O)c2ccccc2Cl)s1 | 80.2% (active)
61 | CSc1c(C#N)c(=O)[nH]c2sc(C#N)c(N)c12 | 29.1%
62 | CC(=O)CSc1ncnc2sc3c(c12)CCC(C)C3 (stereo not drawn) | 2.69%
63 | NC(c1csc(Nc2nncc3ccccc23)n1)c1ccccc1Cl (stereo not drawn) | 58.8% (active)
64 | O=c1[nH]c(=O)n(CCC2=CCCCC2)c(O)c1C=C1C=CC=N1 | 89.4% (active)
65 | CC(C)COc1ccc(NC(=O)c2nn(C)c(=O)c3ccccc23)cc1Cl | 24.1%
66 | CCCc1cc(Nc2ccc(NC(C)=O)cc2)n2ncc(-c3ccccc3)c2n1 | -6.07%
67 | Cc1ccc(OCc2cc(C(=O)N3CCCC3c3nc4ccccc4s3)no2)cn1 (stereo not drawn) | 81.4% (active)
68 | CCOc1ccc(OCCOCCOc2ccccc2)cc1 | 92.7% (active)
69 | Cc1ccccc1-n1cc(CN(C)Cc2nc(-c3ccccc3)no2)cn1 | 86% (active)
70 | Clc1ccc(NN=Cc2ccccn2)cc1Cl | 14.1%
71 | CCn1c(O)c(C=NC2CCCCCC2)c(=O)n(CC)c1=S | 102% (active)
72 | Cc1csc(SCc2cc(=O)c(OC(=O)c3ccc(C)c(C)c3)co2)n1 | -15%
73 | COc1ccccc1C=NNC(=O)c1cc(C23CC4CC(CC(C4)C2)C3)[nH]n1 | 99.6% (active)
74 | CCCCCCNC(=O)n1cc(F)c(=O)[nH]c1=O | 97% (active)
75 | S=C(NCC1CCCCC1)Nc1ccccc1Cl | 89.6% (active)
76 | O=C1CSC2=NCN(c3ccc(I)cc3)CN12 | 63.4% (active)
77 | CC(C)Oc1ccc(-c2cc(C(=O)NN=Cc3cccs3)[nH]n2)cc1 | 68.8% (active)
78 | c1ccc(Cn2nnc3c(Sc4ncco4)ncnc32)cc1 | 68.9% (active)

Row | Compound | inhibition
79 | O=C(CCn1cncn1)Nc1ccc2c(c1)CCC2 | 87.1% (active)
80 | Cc1cccc(NC(=O)c2n[nH]c([N+](=O)[O-])c2Br)c1C | 86.8% (active)
81 | COc1cc(S(=O)(=O)N2CCN(c3ccccc3C)CC2)ccc1Cl | 12.3%
82 | O=C(Nc1cccc(-c2cccc(Cl)c2)c1)C1CCN(C(=O)c2csnn2)CC1 | -4.87%
83 | CN1CCC[C@@H]1CCO[C@](C)(c1ccccc1)c1ccc(Cl)cc1 | 37.7%
84 | C=C(C)CN(C)C(=O)c1coc(COc2ccc3c(c2)OCO3)n1 | 26.6%
85 | O=c1ccc(-c2ccc3c(c2)OCO3)nn1Cc1cccc2ccccc12 | -9.21%
86 | CC1(C)CC(=O)C(C(=O)Nc2sc3ccccc3c2Cl)C(=O)C1 | 98.3% (active)
87 | CCCC(=O)Oc1c(S(=O)(=O)c2ccc([N+](=O)[O-])cc2)c(C)nn1-c1ccccc1 | 28.6%
88 | Cc1ccc(CNC(=O)N(C)Cc2cccs2)cc1F | 74.8% (active)
89 | O=[N+]([O-])c1ccc(NN=C2CCCCCCC2)cc1 | 88.4% (active)
90 | Cc1cc(NC(=O)c2cc(CC(C)C)on2)no1 | 47.4%
91 | O=C(NCCc1cccs1)C(=O)NCc1cccc(F)c1 | 45.4%
92 | Cc1cc(=O)[nH]c(-n2nc(C3CC3)cc2NC(=O)c2ccc(F)c(F)c2)n1 | 99.9% (active)
93 | Cc1cc(=O)[nH]c(-n2nc(-c3cccs3)cc2NC(=O)c2ccc(Br)o2)n1 | 97.5% (active)
94 | O=c1[nH]nc(SCc2ccccc2)c(=S)[nH]1 | 85.6% (active)
95 | Clc1ccc(C2CCCN(Cc3nc(-c4ccccn4)no3)C2)cc1 (stereo not drawn) | 73% (active)
96 | CC(NC(=O)c1cc2c(s1)-c1ccccc1OC2)c1ccc(Br)cc1 (stereo not drawn) | -1.38%
97 | Cc1ccc(NC(=O)c2csc(NS(=O)(=O)c3cccs3)n2)cc1F | 28.6%
98 | c1ccc(-c2nc(-c3ccc4c(c3)OCO4)cs2)cc1 | -16.4%
99 | CN1C(=CC=NN=c2sc3ccccc3n2C)C(C)(C)c2ccccc21 | 4.19%
100 | O=C(C=Cc1cccs1)NC1CCCC1 | 21.5%
101 | CN1CCc2c(sc(NC(=O)c3ccccc3)c2-c2nc3ccccc3s2)C1 | 29.3%
102 | CC(C)Cc1csc2nc(Cc3cccs3)[nH]c(=O)c12 | 42%
103 | Cc1cc(NC(=O)CON=C2CCN(C(=O)C3CC3)CC2)ccc1Br | 92.3% (active)
